Screening data: PubChem, Broad Institute
aSyn 5UTR act: Activators via SNCA 5'UTR binding, MLPCN; alpha-synuclein 5'UTR reporter, activators screen; activity score, % (tested at 7.5 µM), hits read low; hit rate 7.1% among 300,000; in the data active = activity score below about -60%
Starred values were filed as active, the others as inactive. These entries were drawn from the full list.

SMILES	aSyn 5UTR act
COCC(C)NC(=O)c1cc(-c2ccccc2OC)on1 (centres undefined)	-102*
CN(C)c1ccc(P(=O)(Nc2ccccc2)N2CCOCC2)c(NC(=O)c2cccs2)c1 (centres undefined)	-100*
O=C(NC(NC(=S)N1CCOCC1)C(Cl)(Cl)Cl)c1ccc(Cl)cc1 (centres undefined)	66
O=C(O)c1cccc(Nc2ncnc3c2cnn3-c2ccccc2)c1	-101*
Cc1cc(OCc2cn3cccnc3n2)ccc1Cl	-127*
CC1CCN(CCNC(=O)c2ccc3c(=O)n(Cc4ccc(Cl)cc4)c(=S)[nH]c3c2)CC1	98
CCOc1ncccc1C(=O)Nc1nc(SC)ns1	-108*
Cc1ccc(CSc2nnc(SCC(=O)N/N=C/c3ccccc3OCC(=O)O)s2)cc1	62
CC1CCc2c(C(=O)Nc3nccs3)csc2C1 (centres undefined)	-151*
c1nc(Nc2ccc(N3CCOCC3)cc2)c2ccsc2n1	-63*
COc1ccc(-c2cc3ccccc3s2)cc1[C@H]1[C@H]2C=CC[C@@H](C)[C@@H]2C(=O)N1Cc1ccccc1	-107*
O=C(CSC(=S)N1CCSCC1)c1ccc(Cl)cc1	-152*
C=C(C)CNC(=S)Nc1nc2c(cc1C(=O)OCC)CCCC2	-105*
O=C(Nc1ccc(OC(F)(F)F)cc1)c1cnc2n(c1=O)CCS2	-160*
Cc1nn(-c2ccc(Br)cc2)c(=O)c2ccccc12	-113*
O=C(Cc1nc2ccccc2[nH]1)c1ccc(Br)cc1	-190*
C/C=C/c1ccc(OCCOc2cc(C=O)ccc2OC)c(OC)c1	-105*
Cc1cc(-c2ccccc2)nc(N/N=C/c2ccccc2F)n1	-160*
O=C(Nc1ccc(Cl)cc1)N1CCc2ccccc2C1	-209*
CN(C)/C=C/C(=O)c1ccc(Oc2ccccc2)cc1	-136*
O=C(Nc1ccc(NC(=O)c2cccs2)c(Cl)c1)c1cccs1	-118*
CSc1ccc(/C=C/c2cc(=O)c3ccccc3[nH]2)cc1	-69*
Fc1cccc(F)c1/C=N/Nc1ccccn1	-230*
COc1ccc(-c2cc(C(=O)Nc3cc(C)ccc3O)no2)cc1	-132*
O=C(Nc1ccc(F)cc1)c1cc2cc(Cl)ccc2[nH]1	-62*
SMILES	aSyn 5UTR act
COc1ccc(/C=C/C(=O)NC(=S)N2CCN(c3ccccc3OC)CC2)cc1	-160*
Cc1ccc(O)c(NC(=O)c2ccc3c(c2)C(=O)N(CC(C)C)C3=O)c1	-112*
Cc1nc2c(-c3ccccc3)cnn2c(N2CCOCC2)c1C	-191*
O=C1C(C=NCc2ccccn2)=C(O)c2ccccc21	-106*
O=C(CN1CC(=O)Oc2ccccc21)NCc1ccco1	-97*
COc1ccc(C(=O)Nc2nccs2)cc1OC	-71*
CCOC(=O)C(=CN=C(N)Nc1nc2ccccc2o1)C(=O)OCC	-119*
CC(C)COCc1ccc(O)c2ncccc12	96
O=C(CCl)Nc1ccc(N2CCCCCC2)cc1	-72*
O=C(c1ccc(F)cc1)N1CCC(c2ccccc2)C1 (centres undefined)	-84*
Cc1nc(NC(=O)c2ccc(OCC(C)C)cc2)sc1Cc1ccc2c(c1)OCO2	-85*
O=C(N/N=C/c1ccc(Sc2nc3ccccc3s2)c([N+](=O)[O-])c1)c1ccccn1	-75*
O=C(Nc1nc(-c2ccccn2)cs1)C12CC3CC(CC(O)(C3)C1)C2	-68*
CNC(=O)/C(C#N)=C/c1ccc(-c2ccc(Cl)cc2)o1	-125*
COCCCNC(=O)C1CCN(C(=O)c2oc3cc4sc(N(C)C)nc4cc3c2C)CC1	-93*
O=[N+]([O-])c1cccc(-c2noc(-c3ccco3)n2)c1	-96*
O=C(COc1ccccc1)Nc1ccc(NC(=O)c2ccco2)cc1	-65*
COc1ccc(C(=O)NNC(=S)NC(=O)C(C)(C)C)cc1	60
CC(=O)Cn1ncc(Br)c(Br)c1=O	-87*
CCOCC(=O)Nc1ccc2c(c1)OCCO2	-66*
N=c1oc2c3c4c(cc2cc1C(=O)Nc1ccccc1)CCCN4CCC3	-276*
Cc1ccc(C)c(-c2nc3ccc(N)cc3[nH]2)c1	-64*
Nc1c(-c2cccc([N+](=O)[O-])c2)nc2ccccn12	-83*
Clc1ccc(/C=C/c2nc3ccccc3[nH]2)c(Cl)c1	68
O=c1c2c(nc3cc(-c4ccc(Br)cc4)[nH]n13)CCCC2	-95*
SMILES	aSyn 5UTR act
CCc1cc2cc(C(=O)Nc3ccc(C)cc3)sc2s1	-90*
COc1ccc2sc3ccccc3c(=O)c2c1OC	-145*
Cc1ccc(/C=N\Nc2nc3ccc(Cl)cc3[nH]2)o1	-192*
CCOCC(=O)Nc1nc2ccc(OC)cc2s1	-89*
O=C(c1ccco1)n1c(=S)nc2ccccn21	-172*
CC(Oc1ccc(Br)cc1Cl)C(=O)Nc1ccncc1 (centres undefined)	-84*
CN(C)S(=O)(=O)c1ccc(NC(=O)c2ccccn2)cc1	-79*
O=C(Nc1ccc(F)cc1)Nc1cc(OCC(F)(F)F)cc(OCC(F)(F)F)c1	86
